Results reported in PubChem BioAssay (NCATS).
Records with an inconclusive call do not appear. Entries that show only a call come without a potency. The source made the active and inactive calls. The call rests on the fitted dose curve; in most records, active means well fitted inhibition curve with a large enough effect; inconclusive means small, poorly fitted or top-dose-only effect; inactive means flat fitted curve, though single readings scatter.

Tests used:
[1] = target: Glutathione peroxidase 1 (Homo sapiens) (UniProt P07203); assay: Primary qHTS Assay for Inhibitors of Recombinant Selenoprotein Glutathione Peroxidase 1 (GPX1) (AID 1845191); conditions: recombinant GPX1, GR-coupled NADPH fluorescence, 15 min; series mostly up to 48.8 µM; further: nearly all actives have a fitted effect of over 65% in size
Glutathione peroxidase 1 (Homo sapiens), sequence (P07203 whole entry, looked up): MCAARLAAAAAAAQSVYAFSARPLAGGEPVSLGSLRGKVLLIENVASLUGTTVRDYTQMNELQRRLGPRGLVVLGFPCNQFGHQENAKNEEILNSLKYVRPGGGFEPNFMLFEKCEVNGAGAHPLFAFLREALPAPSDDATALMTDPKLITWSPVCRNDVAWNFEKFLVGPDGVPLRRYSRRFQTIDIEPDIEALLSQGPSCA
In short: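 10 nM GPX1 + cpd, 30 min RT; start w/ 1 mM GSH, 0.5 mM cumene hydroperoxide, 0.5 mM NADPH, 100 nM GR, 0.01% BSA; buffer 50 mM Tris-HCl pH 7.5, 2 mM EDTA, 150 mM NaCl; Fl 340/450, 0 & 15 min.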

[2] = target: Phospholipid hydroperoxide glutathione peroxidase GPX4 (Homo sapiens) (UniProt P36969); assay: Primary qHTS Assay for Inhibitors of Recombinant Selenoprotein Glutathione Peroxidase 4 (GPX4) (AID 1845192); conditions: recombinant GPX4, GR-coupled NADPH fluorescence, 15 min; series mostly up to 50 µM; further: nearly all actives have a fitted effect of over 65% in size; further: potency means the concentration at half of the fitted maximal effect
Phospholipid hydroperoxide glutathione peroxidase GPX4 (Homo sapiens), sequence (P36969 whole entry, looked up): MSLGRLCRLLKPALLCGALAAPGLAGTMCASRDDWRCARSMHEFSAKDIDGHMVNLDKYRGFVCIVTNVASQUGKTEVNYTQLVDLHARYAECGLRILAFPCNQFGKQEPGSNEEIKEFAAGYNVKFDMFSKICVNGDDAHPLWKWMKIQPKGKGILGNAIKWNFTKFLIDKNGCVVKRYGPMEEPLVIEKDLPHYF
In short: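 NADPH consumption, followed by fluorescence at 340/450 nm between 0 and 15 min, reports GPX4 activity via coupled glutathione reductase (100 nM). Enzyme 200 nM was pre-exposed to compound 30 min; 0.5 mM cumene hydroperoxide and 1 mM GSH served as substrates.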

[3] = target: Luciferin 4-monooxygenase (Photinus pyralis) (UniProt P08659); assay: Primary firefly luciferase (FLuc) qHTS assay for identification of artifact compounds. (AID 1845220); conditions: purified firefly luciferase, luminescence, 5 min; series mostly up to 54.1 µM; further: nearly all actives have a fitted effect of over 60% in size
In short: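 Compounds sat 15 min at room temperature with 10 uM luciferin and 10 uM ATP (pH 7.6 Tris acetate). Firefly luciferase (10 nM final) was then added, and luminescence was read 5 min later. Data normalized to no-enzyme and DMSO controls were Hill-fitted.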

SMILES	outcome [1]	Potency [2]	outcome [3]
CC1=C2[C@H]3OC(=O)[C@@H](C)[C@@H]3CC[C@@]2(C)C=CC1=O	inactive	inactive	–
C#C[C@]1(O)C=C[C@H]2[C@@H]3CCC4=CC(=O)CC[C@@H]4[C@H]3CC[C@@]21CC	inactive	inactive	–
CC(Cc1ccccc1)NCCCCl (configuration not stated)	inactive	inactive	–
c1ccc2c(c1)Sc1ccccc1N2CC1CN2CCC1CC2 (configuration not stated)	inactive	inactive	–
Cc1cccc(Cc2cnc[nH]2)c1C	inactive	inactive	–
CN(C)C(=O)Oc1cc(OC(=O)N(C)C)cc(C(O)CNC(C)(C)C)c1 (configuration not stated)	inactive	inactive	–
CCC(=O)C(CCN(C)C)(c1ccccc1)c1ccccc1	inactive	inactive	–
Cc1c(Cl)c(=O)oc2cc(OP(=O)(OCCCl)OCCCl)ccc12	–	inactive	–
CC(C)[N+](C)(CCC(C(N)=O)(c1ccccc1)c1ccccc1)C(C)C	inactive	inactive	–
O=C(N[C@@H]1N=C(c2ccccc2F)c2cccc3c2N(CC3)C1=O)c1cc2ccccc2[nH]1	–	inactive	–
CCOC(=O)c1ncn2c1CN(C)C(=O)c1c(I)cccc1-2	inactive	inactive	inactive
O=C(N[C@H]1N=C(c2ccccc2F)c2cccc3c2N(CC3)C1=O)c1cc2ccccc2[nH]1	inactive	–	inactive
C#C[C@]1(O)CC[C@H]2[C@@H]3CCC4=CC(=O)CCC4=C3C=C[C@@]21CC	–	10 µM (active)	–
Cc1ccc([N+](=O)[O-])[c]2c1[O][Hg]2	–	inactive	–
O=C(O)CCCCCCNC1c2ccccc2CCc2ccccc21	inactive	inactive	inactive
CN(C)C(=S)SSC(=S)N(C)C	inactive	inactive	–

SMILES	outcome [1]	Potency [2]	outcome [3]
O=c1n(Cl)c(=O)n(Cl)c(=O)n1Cl	–	inactive	–
Cc1ccc(N=CN(C)C=Nc2ccc(C)cc2C)c(C)c1	inactive	inactive	–
CCOC(=O)NC(C)(C)Cc1ccc(Cl)cc1	inactive	inactive	inactive
CCCOC(=O)Cc1ccc(OCC(=O)N(CC)CC)c(OC)c1	inactive	inactive	inactive
C[C@]12Cc3nonc3C[C@@H]1CC[C@@H]1[C@@H]2CC[C@@]2(C)[C@H]1CC[C@]2(C)O	inactive	inactive	–
CCCCC1C(=O)NC(=O)N(C2CCCCC2)C1=O (configuration not stated)	inactive	inactive	inactive
CC(CC(C(N)=O)(c1ccccc1)c1ccccc1)N(C)C (configuration not stated)	inactive	inactive	–
CCOC(=O)C1(c2ccccc2)CCN(CCc2ccc(N)cc2)CC1	inactive	inactive	–
C=CCOC(Cn1ccnc1)c1ccc(Cl)cc1Cl (configuration not stated)	inactive	inactive	–
COc1ccc2c(C(=O)c3ccc(Cl)cc3)c(C)n(CC(=O)O)c2c1	inactive	inactive	inactive
Cc1nnc2n1-c1sc(CCc3ccc(CC(C)C)cc3)cc1C(c1ccccc1Cl)=NC2C (configuration not stated)	inactive	25.5 µM (active)	inactive
CCCC[N+]1(C)[C@@H]2CC(OC(=O)[C@H](CO)c3ccccc3)C[C@H]1[C@@H]1O[C@@H]12 (some centres not stated)	inactive	inactive	inactive
CCOC(=O)c1cncn1C(C)c1ccccc1 (configuration not stated)	inactive	inactive	inactive
CC[C@H]1C[C@H]2[C@@H]3CCC4=CC(=O)CC[C@@H]4[C@H]3CC[C@]2(C)[C@H]1O	inactive	inactive	inactive
Clc1ccc(C(OCCN2CCCCC2)c2ccccc2)cc1 (configuration not stated)	inactive	inactive	–
